Seven molecules from PubChem BioAssay (EPA / NIEHS) can be followed below.

Read-out in experiment [1]: C-C motif chemokine 2 (Homo sapiens) (UniProt P13500)
Description: BSK_KF3CT_MCP1: BioMAP Diversity Plus: KF3CT Assay for Monocyte Chemoattractant Protein 1 (MCP1/CCL2) Biomarker Activity (AID 2283073). The following applies: primary human keratinocytes with fibroblasts; actives raise or lower the signal. In outline:
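ELISA readout of MCP-1 after 24 h chemical dosing of a human skin primary co-culture of keratinocytes and foreskin fibroblasts. Activity was fitted in both directions against DMSO.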

Read-out in experiment [2]: urokinase plasminogen activator (uPA), PLAU (gene 5328)
Description: BSK_KF3CT_uPA: BioMAP Diversity Plus: KF3CT Assay for urokinase plasminogen activator (uPA) Biomarker Activity (AID 2283075). The following applies: primary human keratinocytes with fibroblasts; actives raise or lower the signal. In a few lines: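 Primary human keratinocyte/foreskin fibroblast co-culture exposed to chemical; uPA measured by ELISA at 24 h. Bidirectional fit versus DMSO, with parallel SRB total-protein staining for cytotoxicity.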

Read-out in experiment [3]: CD40, CD40 (gene 958)
The experiment is described as follows: BSK_LPS_CD40: BioMAP Diversity Plus: LPS Assay for CD40 Biomarker Activity (AID 2283076). The conditions noted are these: primary human HUVEC with PBMC; actives raise or lower the signal. In a few lines: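 Cells were dosed, incubated 24 h, then assayed for CD40 by ELISA. Gain or loss of signal was analysed relative to DMSO controls. The culture paired human umbilical vein endothelium with peripheral blood mononuclear cells.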

Read-out in experiment [4]: E-selectin (Homo sapiens) (UniProt P16581)
The experiment is described as follows: BSK_LPS_Eselectin: BioMAP Diversity Plus: LPS Assay for Eselectin Biomarker Activity (AID 2283077). The conditions noted are these: primary human HUVEC with PBMC; actives raise or lower the signal. In a few lines: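 Primary human vascular co-culture (endothelium plus PBMC) was dosed with chemical, then E-selectin quantified by ELISA at 24 h. Endpoint values derive from bidirectional curve fitting relative to DMSO.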

Read-out in experiment [5]: Interleukin-8 (IL8), CXCL8 (gene 3576)
Description: BSK_LPS_IL8: BioMAP Diversity Plus: LPS Assay for Interleukin-8 (IL8) Biomarker Activity (AID 2283078). The conditions noted are these: primary human HUVEC with PBMC; actives raise or lower the signal. In outline:
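Readout is IL-8 by ELISA, taken 24 h after compounds were added to LPS-stimulated endothelial/PBMC co-cultures. Both increases and decreases relative to DMSO control were scored through bidirectional fitting.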

Experiment [6] can be described thus: BSK_LPS_SRB: Viability Assessment in the BioMAP Diversity Plus: LPS Assay (AID 2283079).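 Further: total protein by sulforhodamine B absorbance as a cytotoxicity measure; measured one day after compound addition.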 The following applies: primary human HUVEC with PBMC. In outline:
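Readout is SRB absorbance at 560 nm (0.1% stain, TCA-fixed parallel cultures) as a total-protein cytotoxicity measure. Cells: primary human umbilical vein endothelium plus peripheral blood mononuclear cells, 24 h after chemical exposure; DMSO served as baseline.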

Read-out in experiment [7]: Interleukin-1 alpha (IL1a), IL1A (gene 3552)
Description: BSK_LPS_IL1a: BioMAP Diversity Plus: LPS Assay for Interleukin-1 alpha (IL1a) Biomarker Activity (AID 2283080). The following applies: primary human HUVEC with PBMC; actives raise or lower the signal. In outline: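 ELISA read-out of IL-1 alpha from a human primary vascular co-culture (endothelium plus PBMC) under LPS, sampled 24 hours post-dosing. Activity was fitted in both directions relative to DMSO controls.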

Read-out in experiment [8]: Monocyte Chemoattractant Protein-1 (MCP1), CCL2 (gene 6347)
The experiment is described as follows: BSK_LPS_MCP1: BioMAP Diversity Plus: LPS Assay for Monocyte Chemoattractant Protein-1 (MCP1) Biomarker Activity (AID 2283081).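 On AC50: secreted MCP-1 protein quantified by ELISA in culture supernatant.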 The following applies: primary human HUVEC with PBMC; actives raise or lower the signal. In outline:
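Human endothelial–PBMC co-cultures were dosed with chemical, then LPS-driven MCP-1 levels were quantified by ELISA at 24 h. Activity in either direction was fitted versus DMSO negative control.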

A short description of experiment [9]: BSK_LPS_PGE2: BioMAP Diversity Plus: LPS Assay for Prostaglandin E2 (PGE2) Biomarker Activity (AID 2283082). The following applies: primary human HUVEC with PBMC; actives raise or lower the signal. In outline:
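HUVEC plus PBMC co-culture stimulated with LPS; secreted PGE2 quantified by ELISA 24 h after chemical dosing. Activity fitted bidirectionally against DMSO as negative control and baseline; parallel SRB total-protein staining served as cytotoxicity check.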

Read-out in experiment [10]: Macrophage colony-stimulating factor (MCSF), CSF1 (gene 1435)
Description: BSK_LPS_MCSF: BioMAP Diversity Plus: LPS Assay for Macrophage colony-stimulating factor (MCSF) Biomarker Activity (AID 2283083). The following applies: primary human HUVEC with PBMC; actives raise or lower the signal. In outline:
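ELISA readout of M-CSF after 24 h compound exposure in a human endothelial/PBMC co-culture. Activity, in either direction, is fitted relative to DMSO vehicle.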

Read-out in experiment [11]: Tissue Factor, F3 (gene 2152)
Description: BSK_LPS_TissueFactor: BioMAP Diversity Plus: LPS Assay for Tissue Factor Biomarker Activity (AID 2283084). The conditions noted are these: primary human HUVEC with PBMC; actives raise or lower the signal. In outline:
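ELISA signal for cell-surface Tissue Factor (CD142) was read 24 h after compound dosing of an LPS-stimulated human endothelial–PBMC primary co-culture. Gain or loss of signal was scored relative to DMSO.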

Read-out in experiment [12]: Vascular cell adhesion molecule 1 (VCAM1), VCAM1 (gene 7412)
The experiment is described as follows: BSK_LPS_VCAM1: BioMAP Diversity Plus: LPS Assay for Vascular cell adhesion molecule 1 (VCAM1) Biomarker Activity (AID 2283086). The conditions noted are these: primary human HUVEC with PBMC; actives raise or lower the signal. In outline:
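Human umbilical vein endothelial cells co-cultured with peripheral blood mononuclear cells under LPS stimulation were exposed to test chemical for 24 h. VCAM-1 levels were then measured by ELISA, with bidirectional curve fitting relative to DMSO as negative control and baseline.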

Read-out in experiment [13]: CD38, CD38 (gene 952)
The experiment is described as follows: BSK_SAg_CD38: BioMAP Diversity Plus: SAg Assay for CD38 Biomarker Activity (AID 2283087). The following applies: primary human HUVEC with PBMC; actives raise or lower the signal. In outline:
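Fluorescence ELISA of cell-surface CD38 served as the read-out, with either increase or decrease fitted against DMSO controls. Cells were a human umbilical vein endothelium plus PBMC co-culture under SEB/TSST-1 stimulation, measured 24 h after dosing.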

Read-out in experiment [14]: CD40, CD40 (gene 958)
The experiment is described as follows: BSK_SAg_CD40: BioMAP Diversity Plus: SAg Assay for CD40 Biomarker Activity (AID 2283088). The conditions noted are these: primary human HUVEC with PBMC; actives raise or lower the signal. In outline: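 Compounds were dosed onto a human primary endothelial–PBMC co-culture, and after 24 h CD40 was quantified by ELISA using a fluorescence signal. Activity in either direction was fitted relative to DMSO.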

Read-out in experiment [15]: CD69, CD69 (gene 969)
The experiment is described as follows: BSK_SAg_CD69: BioMAP Diversity Plus: SAg Assay for CD69 Biomarker Activity (AID 2283089).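 On AC50: cell surface CD69 protein quantified by ELISA with fluorescence detection.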 The following applies: primary human HUVEC with PBMC; actives raise or lower the signal. In outline:
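HUVEC co-cultured with PBMC were dosed with chemical, and CD69 was measured by ELISA with fluorescence read-out 24 h later. Bidirectional curve fitting used DMSO as negative control and activity baseline.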

Read-out in experiment [16]: Monocyte Chemoattractant Protein-1 (MCP1), CCL2 (gene 6347)
The experiment is described as follows: BSK_SAg_MCP1: BioMAP Diversity Plus: SAg Assay for Monocyte Chemoattractant Protein-1 (MCP1) Biomarker Activity (AID 2283090). The following applies: primary human HUVEC with PBMC; actives raise or lower the signal. In a few lines:
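MCP-1 levels in the endothelial–PBMC SAg co-culture were quantified by ELISA at 24 h post-dosing; both increases and decreases versus DMSO scored. Cytotoxicity monitored by SRB total protein in parallel cultures.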

Read-out in experiment [17]: E-selectin (Homo sapiens) (UniProt P16581)
Description: BSK_SAg_Eselectin: BioMAP Diversity Plus: SAg Assay for Eselectin Biomarker Activity (AID 2283091). The conditions noted are these: primary human HUVEC with PBMC; actives raise or lower the signal. In outline:
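Co-culture: HUVEC + PBMC. Dose compound; 24 h. ELISA for E-selectin. Bidirectional fit vs DMSO.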

Read-out in experiment [18]: Monokine induced gamma interferon (MIG), CXCL9 (gene 4283)
The experiment is described as follows: BSK_SAg_MIG: BioMAP Diversity Plus: SAg Assay for Monokine induced gamma interferon (MIG) Biomarker Activity (AID 2283092). The conditions noted are these: primary human HUVEC with PBMC; actives raise or lower the signal. In a few lines: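 HUVEC plus human PBMC co-culture, chemicals dosed and MIG (CXCL9) quantified by ELISA at 24 h. Bidirectional curve fitting against DMSO as negative control and baseline, so both gain and loss of signal count as activity.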

Activity calls are given as the source filed them. How the source made its calls: active means hit-call score of the fitted dose curve at least 0.9, where 1 is the maximum; inactive means score below 0.9.

Chain of E-selectin (Homo sapiens) (P16581 whole entry, looked up): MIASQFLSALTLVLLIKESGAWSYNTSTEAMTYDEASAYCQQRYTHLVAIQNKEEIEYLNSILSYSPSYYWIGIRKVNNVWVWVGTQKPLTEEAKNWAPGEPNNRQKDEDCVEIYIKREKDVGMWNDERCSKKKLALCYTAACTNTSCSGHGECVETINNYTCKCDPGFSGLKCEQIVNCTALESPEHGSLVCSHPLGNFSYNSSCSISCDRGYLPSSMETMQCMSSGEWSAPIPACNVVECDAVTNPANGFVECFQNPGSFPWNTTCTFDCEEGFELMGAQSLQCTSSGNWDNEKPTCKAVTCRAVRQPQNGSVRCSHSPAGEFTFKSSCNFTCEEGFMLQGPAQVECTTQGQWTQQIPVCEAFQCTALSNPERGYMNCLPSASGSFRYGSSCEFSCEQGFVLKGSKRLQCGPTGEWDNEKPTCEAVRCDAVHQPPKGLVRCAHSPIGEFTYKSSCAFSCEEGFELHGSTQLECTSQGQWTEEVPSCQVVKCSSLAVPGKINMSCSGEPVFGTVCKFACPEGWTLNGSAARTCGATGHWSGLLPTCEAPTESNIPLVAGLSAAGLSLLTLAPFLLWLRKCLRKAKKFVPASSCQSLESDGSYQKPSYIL

As for `Cc1cc(C)cc(C)c1`, the result in experiment [1], in experiment [2], in experiment [3], in [4], in [5] and in experiment [6] was inactive. Moreover, the result in experiment [7], in [8], in experiment [9], in experiment [10], in experiment [11] and in [12] was inactive. The result in [13], in experiment [14], in [15], in experiment [16], in [17] and in [18] was inactive.

Consider `Oc1cc(Cl)c(Cl)cc1Cl`, for which the AC50 was 20 µM (active) in experiment [1]; 14.1 µM (active) in experiment [3]; 34.1 µM (active) in [4]; 32.3 µM (active) in [5]; 25.7 µM (active) in experiment [6]; 32.6 µM (active) in [7]. Further, the AC50 in experiment [8] is 30.2 µM (active); in experiment [10], 20 µM (active); in experiment [12], 32 µM (active); in experiment [13] it was 26.8 µM (active); in experiment [14], 24.8 µM (active); in experiment [15] it was 20 µM (active). The AC50 in experiment [16] is 32.2 µM (active); in [17], 26.5 µM (active). In addition, the result in experiment [2], in experiment [9], in experiment [11] and in experiment [18] was inactive.

Turning to `Clc1cccc(Cl)c1`, the result in experiment [1], in experiment [2], in experiment [3], in experiment [4], in [5] and in [6] was inactive. Further, the outcome in experiment [7], in [8], in [9], in [10], in experiment [11] and in [12] was inactive. The outcome in experiment [13], in experiment [14], in [15], in experiment [16], in [17] and in experiment [18] was inactive.

For the molecule `Cc1ccccc1OP(=O)(Oc1ccccc1)Oc1ccccc1`, the outcome in [1], in experiment [2], in experiment [5], in experiment [9], in experiment [11] and in [18] was inactive. The AC50 was 15.7 µM (active) in experiment [3]; 29.2 µM (active) in experiment [4]; 20 µM (active) in experiment [6]; 28.1 µM (active) in experiment [7]; 20 µM (active) in experiment [8]; 20 µM (active) in experiment [10]. Also, the AC50 in experiment [12] is 20 µM (active); in experiment [13], 20 µM (active); in experiment [14], 28.3 µM (active); in [15], 28.1 µM (active); in experiment [16], 20 µM (active); in experiment [17], 30.9 µM (active).

Regarding `Cc1cc(Cl)ccc1N`, the outcome in experiment [1], in [2], in experiment [3], in experiment [4], in experiment [5] and in experiment [6] was inactive. The outcome in experiment [7], in experiment [8], in [9], in [10], in experiment [11] and in [12] was inactive. In addition, the result in experiment [13], in [14], in experiment [15], in experiment [16], in experiment [17] and in [18] was inactive.

As for `OCCN(CCO)CCO`, the result in experiment [1], in [2], in experiment [3], in experiment [4], in experiment [5] and in experiment [6] was inactive. The result in [7], in experiment [8], in [9], in [10], in experiment [11] and in [12] was inactive. Besides, the result in experiment [13], in [14], in [15], in experiment [16], in experiment [17] and in [18] was inactive.

For the molecule `CCC(C)(C#N)N=NC(C)(C#N)CC` (stereo unspecified), the outcome in experiment [1], in experiment [2], in [3], in experiment [4], in experiment [5] and in experiment [6] was inactive. Also, the outcome in [7], in experiment [8], in experiment [9], in [10], in [11] and in experiment [12] was inactive. The outcome in experiment [13], in [14], in experiment [15], in [16], in experiment [17] and in experiment [18] was inactive.
